Data reported in PubChem BioAssay AID463173 (ICCB-Longwood Screening Facility, Harvard Medical School, 2010).
In all, about 52,000 compounds went through this assay and about 4,300 (8.3%) were called active. Only a selection was taken, and actives are over-represented in it overall. A number with no mark means an inactive call. Rule as the data show it: active = survival mostly below about 52% (no sharp cut-off); inactive = mostly above about 56%.

test system: DeltatarO mutant; assay: growth inhibition of S. aureus wild type versus tarO mutant, primary screen, teichoic acid synthesis inhibitors, RN4220, OD600 (AID 463173); conditions: OD600, 18 h, active compounds read low, screened at 18.75 µg/mL (by protocol)

SMILES | survival
O=C(CN1c2ccc(Br)cc2-c2ccccc2S1(=O)=O)N1CCCCC1 | 91%
Cn1c(=O)c2c(nc(NCCc3ccccc3)n2Cc2cccc(Br)c2)n(C)c1=O | 50%
CCc1ccc(-n2c(=O)c3cccnc3n2CC(=O)N(CC)c2cccc(C)c2)cc1 | 94%
Cc1ccc(NC(=O)CSc2nc3ccccc3c3nc(CCn4cncc4C)nn23)c(C)c1 | 75%
O=C(CCn1c(=O)c2cccn2c2ccc(F)cc21)NCCc1ccccc1Cl | 52%
Nc1ncc(S(=O)(=O)Nc2ccc(F)cc2F)cn1 | 84%
COc1ccc(-c2cc(C)no2)cc1S(=O)(=O)N1CCOc2ccccc21 | 73%
CCC(Sc1nc2c(sc3ccccc32)c(=O)n1CCc1ccccc1)C(=O)N(CC)CC (stereo unspecified) | 54%
CCN(C(=O)Cn1cnc2c1c(=O)n(C)c(=O)n2C)c1ccccc1C | 87%
COc1ccc(/C=C(\C#N)C(=O)NCc2ccco2)cc1C | 80%
CCCCCn1c(CCNC(=O)c2cccc(C)c2)nc2ccccc21 | 32% (active)
CC1CCC(NC(=O)c2ccc(CSc3nc4ccncc4n3Cc3ccc(F)cc3)cc2)CC1 (stereo unspecified) | 59%
Cc1ccc(NC(=O)Cn2ncn3c(cc4ccccc43)c2=O)cc1C | 73%
CCOC(=O)c1c(NC(=O)c2cc(OCC)c(OCC)c(OCC)c2)sc2c1CCCCC2 | 65%
O=C(c1ccc(Br)cc1)N1CCN(CCc2ccncc2)CC1 | 78%
Cc1ccc(C)c(Nc2nnc(-c3ccc(C)c(S(=O)(=O)N4CCN(C)CC4)c3)c3ccccc23)c1 | 84%
COCCNC(=O)C(=O)Nc1c2c(nn1-c1ccccc1)CS(=O)(=O)C2 | 92%
CCCn1c2ccccc2c2cnn(CC(=O)NCC3CCN(Cc4ccc(F)cc4)CC3)c(=O)c21 | 68%
CCC(=O)Nc1sc2c(c1C(=O)Nc1ccc(OC)cc1)CCC(C(C)(C)C)C2 (stereo unspecified) | 13% (active)

SMILES | survival
COc1ccc(-c2noc(CN(C(=O)c3ccccc3Cl)C(C)C)n2)cc1 | 62%
COc1ccccc1CNC(=O)CSCc1nc(-c2ccc(OC)c(OC)c2)oc1C | 71%
COc1ccc(NC(=O)CN(C)S(=O)(=O)c2cnc[nH]2)cc1Cl | 98%
CCOc1ccc2nc(N3CCCC(C(=O)Nc4ccc(OC)cc4)C3)sc2c1 (stereo unspecified) | 60%
Cc1ccc(NC(=O)c2nc(S(C)(=O)=O)ncc2N(Cc2ccco2)Cc2ccccc2F)c(C)c1 | 37% (active)
COc1cccc([C@H]2Nc3ccc(S(=O)(=O)Nc4cc(C)ccc4C)cc3[C@H]3C=CC[C@H]32)c1 | 52%
CCC(=O)Nc1ccccc1-c1nc2ccccc2n(C(C)C(=O)Nc2ccc(OC)cc2)c1=O (stereo unspecified) | 55%
COc1ccc(CNC(=O)c2cnc(N3CCOCC3)c3ccccc23)cc1 | 70%
O=c1c2sc3ccccc3c2n(Cc2ccccc2Cl)c(=O)n1Cc1ccccc1 | 56%
CC(C)NC(=O)C1CC(=O)N(c2ccc(Oc3ccccc3)cc2)C1 (stereo unspecified) | 87%
Cc1cc(C)cc(OCC(=O)Nc2cccc3cccnc23)c1 | 73%
CCOc1ccc(Oc2nc(NCC(C)C)nc(N3CCOCC3)n2)nn1 | 79%
Cc1cccc(N2CCN(S(=O)(=O)c3ccc4oc(=O)c5ncn(C)c5c4c3)CC2)c1C | 77%
COc1ccccc1Nc1nn2c(=O)c3ccc(C(=O)N4CCC(C)CC4)cc3nc2s1 | 52% (active)
CCOc1ccc(NC(=O)C(=O)NCCc2csc3nc(-c4ccccc4F)nn23)cc1 | -1% (active)
CCCc1cc(=O)[nH]c(Nc2cccc(Cl)c2Cl)n1 | 68%
Cc1ccc(NC(=O)C(Cc2ccccc2)n2cccc2)cc1C (stereo unspecified) | 28% (active)
CC(C)C(=O)Nc1nnc(S(=O)(=O)N2c3ccccc3CC2C)s1 (stereo unspecified) | 87%
COc1ccccc1N(CC(=O)NCCSCc1ccccc1)S(=O)(=O)c1ccc(C)cc1 | 41% (active)

SMILES | survival
Cc1ccc(NC(=O)C2CCN(C(=O)c3sc4nc[nH]c(=O)c4c3C)CC2)cc1F | 89%
COc1cccc(NC(=O)/C(C#N)=C\c2cn(Cc3ccc(C)cc3)c3ccccc23)c1 | 90%
O=C(NCc1ccco1)C(c1cccs1)N(C(=O)C1COc2ccccc2O1)c1cccc(O)c1 (stereo unspecified) | 63%
COc1ccc(Nc2nnc(-n3nc(C)cc3C)c3ccccc23)cc1 | 85%
CCS(=O)(=O)c1ncc(Cl)c(C(=O)N(Cc2ccccc2)Cc2ccco2)n1 | 52%
COc1ccc(-c2noc(-c3ccc(C)cc3Cl)n2)cc1OC | 136%
CCOc1ccccc1Nc1sc(C(=O)c2ccccc2)c(N)c1C(=O)NCCc1ccccc1 | 99%
O/N=C1\CCCc2nnc3c(c21)CCCC3 | 101%
CC(C)c1nc2ccc(C(=O)NCCCN3CCN(c4ccccc4)CC3)cc2o1 | 120%
O=C(CCn1cnc2ccccc2c1=O)NCc1ccccc1Cl | 77%
COc1ccc(-c2nc(Cn3c(SCc4ccccc4F)nc4cccnc43)c(C)o2)cc1 | 69%
O=C1C(c2ccc(F)cc2)N(Cc2ccccc2Cl)C(=O)CN1C1CCCCC1 (stereo unspecified) | 81%
Cc1cc(C)c(NS(=O)(=O)c2ccc3c(c2)NC(=O)CCS3)c(C)c1 | 76%
Cc1ccc(NC(=O)C2Cc3ccccc3N2C(=O)c2ccccc2)cc1Cl (stereo unspecified) | 78%
COc1ccc(CC(=O)NCCc2sc(-c3cccc(F)c3)nc2C)cc1 | 68%
Cc1ccc(-c2nnc(SCC(=O)NCc3ccccc3)o2)cc1 | 142%
Cc1nn(CCC(=O)NCc2ccc(N(C)C)cc2)c(=O)c2nn(-c3ccccc3)c(C)c12 | 95%
CCc1ccc(Cn2c(CNS(=O)(=O)c3ccc(Cl)s3)nc3cccnc32)cc1 | 66%
